Source: PubChem
Compounds with a hit are over-represented: about 0.5% of the library has one in this group of screens.
E coli growth-1: E. coli growth inhibition, primary screen, OD600; Escherichia coli growth, 23 h; stronger effect = lower value; 330,000 tested, 0.21% active; OD600 absorbance (concentration not given with the values); AID 1053175, 2014;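 active means OD600 absorbance below the run mean of sample wells minus 3.6 SD, in any replicate, cut at about 0.56 in these data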
Tat transport: E. coli Tat export inhibitors, primary screen, MC4100, TorA-mCherry reporter, fluorescence, single point. inhibition, % at 10 µM. 340,000 tested, 0.036% active;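 active means mean replicate inhibition at least 50% and at least half of replicates individually reaching 50%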;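 further: exported cargo escapes ClpAP degradation while cytoplasmic cargo is degraded and loses fluorescence; 0% = median of neutral control wells and 100% = median of NaSCN control wells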
phage Ecoli inh: growth loss of phage-infected E. coli, primary screen, RecBCD inhibitor project, absorbance, with phage, HTS; 360,000 tested, 0.26% active; inhibition, % at 11.9 µM; in the data active means inhibition above about 11%
AddAB inh: growth inhibition of E. coli expressing H. pylori AddAB, primary screen, AddAB inhibitor project, absorbance. AID 435030, 2010. inhibition, % at 11.9 µM. 330,000 tested, 0.29% active; in the data active means inhibition above about 12%;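 further: 0% = vehicle wells of infected cells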
E coli growth-2: E. coli V3065 growth inhibition, primary screen, counter-screen for AddAB inhibitor project, absorbance, OD600. AID 449728, 2010. 330,000 tested, 0.27% active. inhibition, % at 11.9 µM. 18 h;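 active means inhibition above the campaign's mean inhibition across all tested compounds plus 3 SD, cut at about 9.9% in these data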;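 further: uninfected addAB+ strain grown without phage in ampicillin broth; 0% = DMSO wells and 100% = ciprofloxacin 0.95 µg/ml wells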
AddAB conf: growth loss of phage-infected E. coli expressing H. pylori AddAB, confirmation, AddAB inhibitor project, absorbance, E. coli V3065, T4 phage, triplicate; shares compounds with AddAB inh; OD; T4 phage with gene 2 nonsense mutations; inhibition, % at 11.9 µM; 880 tested, 64% active; AID 488942, 2010;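 active means mean inhibition above a set limit taken from the earlier primary screen, cut at about 13% in these data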;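 further: higher means less bacterial growth since AddAB block lets phage replicate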
RecBCD counter: growth loss of RecBCD+ E. coli with mutant T4 phage, counter-screen for AddAB inhibitor project, absorbance, V66 E. coli; shares compounds with AddAB inh; OD growth; inhibition, % at 11.9 µM; 880 tested, 73% active; AID 488955, 2010;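 active means mean inhibition above the mean of solvent-only control wells plus 3 SD, cut at about 4% in these data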;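 further: optical density read after an 18 h incubation at 37 °C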
Bact viability: bacterial viability inhibition counter-screen, confirmation, counter-screen for AddAB inhibitor project, absorbance | 880 tested, 35% active | shares compounds with AddAB inh | AID 488956, 2010 | absorbance (AddAB counterscreen) | inhibition, % at 11.9 µM; in the data active means inhibition above about 25%
RecBCD conf: growth loss of phage-infected RecBCD+ E. coli, confirmation, RecBCD inhibitor project, absorbance, E. coli V66, T4 gene 2 phage; shares compounds with phage Ecoli inh; E. coli V66 + T4 2- phage, growth OD; inhibition, % at 11.9 µM; 890 tested, 45% active; AID 651982, 2013;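 active means mean inhibition over triplicates exceeding the hit threshold derived in the original primary screen, cut at about 11% in these data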
Ecoli viability: E. coli viability inhibition, counter-screen for RecBCD inhibitor project, absorbance, high throughput; 890 tested, 29% active; shares compounds with phage Ecoli inh; absorbance (OD) growth; inhibition, % at 11.9 µM; in the data active means inhibition above about 20%;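 further: E. coli strain V66 grown with compound alone and no phage infection; 0% = bacteria with DMSO vehicle only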
AddAB phage OD: growth loss of phage-infected AddAB-carrying E. coli, confirmation, counter-screen for RecBCD inhibitor project, absorbance, E. coli V3065, T4 phage | E. coli expressing H. pylori AddAB + T4 phage, OD growth; gene 2 mutant T4, recBCD-deleted host | shares compounds with phage Ecoli inh | 890 tested, 45% active | inhibition, % at 11.9 µM;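 active means mean inhibition above the solvent-only control wells' mean plus 3 SD, cut at about 22% in these data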;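 further: higher means less bacterial growth from phage killing when AddAB is blocked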
* marks the source's active call; other numbers are inactive results; / = not tested or not shown.

SMILES	E coli growth-1	Tat transport	phage Ecoli inh	AddAB inh	E coli growth-2	AddAB conf	RecBCD counter	Bact viability	RecBCD conf	Ecoli viability	AddAB phage OD
COc1ccc(NC(=O)CSc2ccc(-c3ccccn3)nn2)cc1OC	0.68	6	9	1	1	/	/	/	/	/	/
CCc1nnc(NS(=O)(=O)c2ccc(NC(=S)Nc3ccc(F)cc3)cc2)s1	0.65	6	16*	15*	9	-5	1	-1	3	2	8
O=C(Cc1ccc2c(c1)OCO2)NN=Cc1ccc([N+](=O)[O-])o1	0.54	-3	13*	27*	9.9*	99*	8.4*	23	7	6	37*
N=C(N)SCc1ccc(Cl)cc1Cl	0.12*	-6	72*	82*	68*	86*	66*	89*	68*	69*	90*
O=C1c2ccccc2NC(c2ccc(-c3ccc(C(F)(F)F)cc3)o2)N1O (centres undefined)	0.66	-11	15*	17*	21*	17*	7.7*	6	7	8	12
FC(F)(F)c1ccc(CN2CC3C(c4ccc(C(F)(F)F)cc4)C4(c5cccnc5)CC3(C4)C2c2ccccc2)cc1 (centres undefined)	0.7	/	/	/	/	/	/	/	/	/	/
COc1ccc(C=NNC(=O)CCSc2nc3ccccc3s2)cc1	0.71	/	/	/	/	/	/	/	/	/	/
CCCC=C1CCCOC(C(=O)NCc2ccccn2)(C(F)(F)F)C1 (centres undefined)	0.7	/	/	/	/	/	/	/	/	/	/
CCCC(=O)NC(c1cccs1)c1cc(Cl)c2cccnc2c1O (centres undefined)	0.7	2	21*	27*	29*	23*	20*	20	11*	14	19
O=C(CSc1nc2ccccc2[nH]1)Nc1ccc(N2CCOCC2)cc1	0.6	-16	13*	25*	14*	13*	17*	15	8	12	13
CC(C)Oc1ccc(Cc2cnc(N)nc2N)cc1	0.046*	5	12*	12*	9	53*	14*	12	11*	7	12
CCOc1ccc(C(Nc2cccnc2)c2cc(Cl)c3cccnc3c2O)cc1 (centres undefined)	0.69	1	17*	10	20*	/	/	/	2	5	6
COC(=O)[C@]1(C)NC(c2ccc(SC3CCCCC3)cc2)C2C(=O)N(C)C(=O)C21 (some centres undefined)	0.64	/	/	/	/	/	/	/	/	/	/
O=c1ccsn1Cc1ccccc1	0.044*	22	14*	75*	9	102*	29*	26*	8	10	77*
CC1CN(C(C)CO)C(=O)c2cccc(NS(=O)(=O)c3ccc(F)cc3)c2OC1CN(C)CC1CCCCC1 (centres undefined)	0.7	/	/	/	/	/	/	/	/	/	/
O=C(N/N=C/c1ccc([N+](=O)[O-])o1)C1CC1	/	7	35*	100*	73*	99*	23*	71*	12*	17	100*
CC[C@@]12C(=O)N(c3ccccc3)C(=O)N1C(c1ccc(OC)cc1)C1C(=O)N(C(C)(C)C)C(=O)C12 (some centres undefined)	0.69	/	/	/	/	/	/	/	/	/	/
CCN(CC)N=Nc1[nH]nc2nc(C)cc(C)c12	0.56*	25	14*	35*	87*	93*	9.3*	51*	10	10	76*
COc1cc(NC(=O)CSc2ccc(-c3ccccn3)nn2)cc(OC)c1	0.7	0	13*	13*	14*	10	11*	11	6	5	10
O=C1C2C(c3ccc(F)cc3)N3C(=O)N(c4cccc(F)c4)C(=O)[C@@]3(Cc3ccc(Cl)cc3)C2C(=O)N1C1CCCCC1 (some centres undefined)	0.73	/	/	/	/	/	/	/	/	/	/
CC1CN(C(C)CO)C(=O)c2cccc(NS(=O)(=O)c3ccc(F)cc3)c2OC1CN(C)Cc1ccc(Cl)c(Cl)c1 (centres undefined)	0.68	/	/	/	/	/	/	/	/	/	/
CCCCN1CCC2C=CCC(C(=O)Nc3ccccc3)C2C1=O (centres undefined)	0.69	/	/	/	/	/	/	/	/	/	/
Cc1cccc(C(=O)ON=C(N)Cc2ccc([N+](=O)[O-])cc2)c1	0.65	/	/	/	/	/	/	/	/	/	/
Cc1ccccc1C(=O)NCC(C)NC(=O)c1ccccc1C (centres undefined)	0.69	-4	100*	0	2	/	/	/	-3	-1	1
CCn1cc(C(=O)O)c(=O)c2cc(F)c(NN=Cc3ccccc3)cc21	0.66	/	/	/	/	/	/	/	/	/	/
SMILES	E coli growth-1	Tat transport	phage Ecoli inh	AddAB inh	E coli growth-2	AddAB conf	RecBCD counter	Bact viability	RecBCD conf	Ecoli viability	AddAB phage OD
CCOC(=O)C1C2COc3ccccc3C2N2C(=O)N(c3ccc(C(F)(F)F)cc3)C(=O)[C@@]12C (some centres undefined)	0.72	/	/	/	/	/	/	/	/	/	/
CCSc1nsc(NC(=O)Nc2cccc(F)c2)n1	/	-9	15*	19*	25*	13*	16*	16	16*	19	22*
Cc1ccc(/C=N\NC(=O)c2ccc(Cn3cc(Br)c([N+](=O)[O-])n3)o2)o1	/	5	13*	36*	27*	73*	9.4*	51*	6	9	44*
Cc1ccnc2c1ccc1ccccc12	0.6	0	3	2	2	/	/	/	/	/	/
CC(=O)c1ccc(NC(=S)NC(NC(=O)c2ccco2)C(Cl)(Cl)Cl)cc1 (centres undefined)	0.64	-12	17*	21*	19*	16*	15*	14	8	13	11
COc1ccc(OC)c(C2C/C(=N/O)C(C)C(c3cc(OC)ccc3OC)N2)c1 (centres undefined)	/	-1	1	/	/	/	/	/	/	/	/
